# Reference: ChEMBL document CHEMBL3988442, “University of Dundee, Small-Polar-MMV Screening Library” (2021)
# For some of these results: Measured potencies and affinities stand elsewhere.
# Tests used:
# Design in all cases: scale not given: direction of the effect not stated beside the values
# [1] = biological target: Protein translocase subunit SecA (Escherichia coli (strain K12)) (UniProt P10408); experiment: Assay to Identify E. coli SecA ATPase Inhibitors; format: functional; settings: 30 µM
# [2] = biological target: T1, Ubiquitin-activating enzyme e1, putative (Leishmania donovani (strain BPK282A1)) (UniProt E9BSI1); experiment: Leishmania donovani Ubiquitin Activating Enzyme (LdE1); format: functional; settings: 30 µM
# T1 sequence (whole entry): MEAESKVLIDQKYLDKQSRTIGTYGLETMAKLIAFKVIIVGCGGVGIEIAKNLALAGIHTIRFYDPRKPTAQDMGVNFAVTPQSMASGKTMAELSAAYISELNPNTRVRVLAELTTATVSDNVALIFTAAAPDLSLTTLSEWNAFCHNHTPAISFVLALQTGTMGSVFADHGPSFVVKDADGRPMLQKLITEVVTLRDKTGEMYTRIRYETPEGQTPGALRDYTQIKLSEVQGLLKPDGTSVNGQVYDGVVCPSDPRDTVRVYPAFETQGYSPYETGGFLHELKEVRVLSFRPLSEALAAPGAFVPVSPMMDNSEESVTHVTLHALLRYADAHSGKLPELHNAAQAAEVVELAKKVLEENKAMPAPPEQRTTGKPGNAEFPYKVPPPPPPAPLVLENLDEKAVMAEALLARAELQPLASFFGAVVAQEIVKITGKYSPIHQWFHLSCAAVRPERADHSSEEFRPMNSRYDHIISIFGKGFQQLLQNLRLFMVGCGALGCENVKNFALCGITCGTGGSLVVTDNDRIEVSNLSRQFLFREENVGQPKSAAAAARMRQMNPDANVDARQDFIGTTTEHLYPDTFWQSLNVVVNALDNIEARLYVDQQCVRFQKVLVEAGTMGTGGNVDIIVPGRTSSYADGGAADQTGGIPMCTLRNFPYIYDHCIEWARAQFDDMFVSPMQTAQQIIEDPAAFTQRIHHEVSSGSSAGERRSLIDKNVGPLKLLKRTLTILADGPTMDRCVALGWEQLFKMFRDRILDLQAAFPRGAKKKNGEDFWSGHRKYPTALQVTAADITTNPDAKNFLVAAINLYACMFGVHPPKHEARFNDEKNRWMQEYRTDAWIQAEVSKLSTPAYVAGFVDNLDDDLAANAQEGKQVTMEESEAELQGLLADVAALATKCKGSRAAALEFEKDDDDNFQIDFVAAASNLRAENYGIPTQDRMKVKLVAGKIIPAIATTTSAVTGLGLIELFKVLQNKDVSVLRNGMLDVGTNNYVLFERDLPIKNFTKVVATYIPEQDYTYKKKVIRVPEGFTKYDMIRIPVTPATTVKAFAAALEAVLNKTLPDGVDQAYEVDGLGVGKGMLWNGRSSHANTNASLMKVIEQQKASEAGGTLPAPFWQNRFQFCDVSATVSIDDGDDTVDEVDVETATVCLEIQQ
# [3] = biological target: AMP-activated protein kinase, AMPK (Homo sapiens) (UniProt P54646+O43741+P54619+Q9UGJ0+Q9Y478+Q13131+Q9UGI9); experiment: AMP-dependent Kinase enzyme assay. An in vitro enzyme assay that detects ADP turnover that is directly proportional to AMPK activity. This uses naive AMPK that is activated during the assay with MK-8722; format: functional; settings: 30 µM
# [4] = biological target: Sialic acid-binding Ig-like lectin 9 (Homo sapiens) (UniProt Q9Y336); experiment: Hs-Siglec9 ALPHAscreen SOP 20170721; settings: 10 µM
# Trypanosoma cruzi = experiment: Trypanosoma cruzi phosphomannomutase and mannose-1-phosphate guanylyltransferase assay; format: functional; settings: 10 µM
# [5] = biological target: T2, Arginase-2, mitochondrial (Homo sapiens) (UniProt P78540); experiment: in vitro enzyme assay to detect the production of urea directly proportional to the activity of Arginase II; format: functional; settings: 33.3 µM; further: in the data most compounds retested in dose-response had high values
# T2 sequence (whole entry): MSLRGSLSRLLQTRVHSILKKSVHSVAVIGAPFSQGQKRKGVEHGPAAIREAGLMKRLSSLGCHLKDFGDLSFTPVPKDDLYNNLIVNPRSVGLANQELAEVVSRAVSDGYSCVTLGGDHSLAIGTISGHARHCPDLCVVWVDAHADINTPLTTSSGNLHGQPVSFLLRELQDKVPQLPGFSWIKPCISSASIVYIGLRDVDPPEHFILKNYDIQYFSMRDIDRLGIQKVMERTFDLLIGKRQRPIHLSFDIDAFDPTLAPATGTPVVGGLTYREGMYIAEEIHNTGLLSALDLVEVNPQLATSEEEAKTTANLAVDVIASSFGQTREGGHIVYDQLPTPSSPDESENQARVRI
# [6] = biological target: T3, Proteasome subunit beta (Trypanosoma cruzi) (UniProt O96673); experiment: Trypanosoma cruzi proteasome chymotrypsin-like activity (TcProtChymo) assay.; further: in the data most compounds retested in dose-response had high values; format: functional; settings: 9.37 µM
# T3 sequence (whole entry): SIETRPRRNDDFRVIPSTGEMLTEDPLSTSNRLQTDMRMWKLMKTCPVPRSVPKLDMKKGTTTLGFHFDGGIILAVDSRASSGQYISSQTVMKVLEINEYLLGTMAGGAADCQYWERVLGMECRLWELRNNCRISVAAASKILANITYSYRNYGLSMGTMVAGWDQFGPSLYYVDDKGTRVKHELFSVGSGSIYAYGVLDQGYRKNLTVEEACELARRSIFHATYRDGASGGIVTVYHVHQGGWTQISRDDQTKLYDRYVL
# Homo sapiens = species on record: Homo sapiens; experiment: To identify inhibition of the IFN signalling (Jak-Stat) pathway via expression of an eGFP reporter gene under the control of an IFN-stimulated response element (ISRE) containing MxA promoter.; format: functional; settings: 30 µM
# [7] = biological target: T4, Tyrosyl-tRNA synthetase, putative (Trypanosoma cruzi (strain CL Brener)) (UniProt Q4DSP6); experiment: Trypanosoma cruzi tyrosyl tRNA synthetase (TcYRS) _High Tyrosine SOP; format: functional; settings: 30 µM; further: in the data most compounds retested in dose-response had high values
# T4 sequence (whole entry): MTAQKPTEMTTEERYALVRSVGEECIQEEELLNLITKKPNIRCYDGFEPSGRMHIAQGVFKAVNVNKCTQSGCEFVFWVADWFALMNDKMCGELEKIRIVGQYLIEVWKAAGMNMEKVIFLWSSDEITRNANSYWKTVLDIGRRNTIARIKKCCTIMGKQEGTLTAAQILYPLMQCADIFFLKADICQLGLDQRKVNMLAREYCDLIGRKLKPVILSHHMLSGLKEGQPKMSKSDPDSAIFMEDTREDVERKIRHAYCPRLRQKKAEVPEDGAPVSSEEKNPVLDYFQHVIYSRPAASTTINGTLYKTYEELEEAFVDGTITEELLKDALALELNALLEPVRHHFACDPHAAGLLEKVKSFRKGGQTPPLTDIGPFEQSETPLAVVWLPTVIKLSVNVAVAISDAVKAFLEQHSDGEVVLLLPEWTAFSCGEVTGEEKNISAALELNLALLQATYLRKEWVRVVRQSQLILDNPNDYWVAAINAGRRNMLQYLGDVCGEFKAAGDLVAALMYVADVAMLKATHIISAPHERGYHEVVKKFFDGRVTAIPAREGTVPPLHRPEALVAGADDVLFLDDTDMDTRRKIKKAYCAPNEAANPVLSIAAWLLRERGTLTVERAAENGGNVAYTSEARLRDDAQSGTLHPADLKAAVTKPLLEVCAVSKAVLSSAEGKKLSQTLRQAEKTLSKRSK
# [8] = biological target: T4, Tyrosyl-tRNA synthetase, putative (Trypanosoma cruzi (strain CL Brener)); experiment: Trypanosoma cruzi tyrosyl tRNA synthetase (TcYRS) SOP; format: functional; settings: 30 µM
# [9] = biological target: Chromo domain-containing protein 1 (Saccharomyces cerevisiae (strain ATCC 204508 / S288c) (Baker's yeast)) (UniProt P32657); experiment: ScCHD-1 Enzyme Inhibition Assay; format: functional; settings: 30 µM; further: in the data most compounds retested in dose-response had high values
# Chromo domain-containing protein 1 (Saccharomyces cerevisiae (strain ATCC 204508 / S288c) (Baker's yeast)), sequence (P32657 whole entry, the tested form may be a part): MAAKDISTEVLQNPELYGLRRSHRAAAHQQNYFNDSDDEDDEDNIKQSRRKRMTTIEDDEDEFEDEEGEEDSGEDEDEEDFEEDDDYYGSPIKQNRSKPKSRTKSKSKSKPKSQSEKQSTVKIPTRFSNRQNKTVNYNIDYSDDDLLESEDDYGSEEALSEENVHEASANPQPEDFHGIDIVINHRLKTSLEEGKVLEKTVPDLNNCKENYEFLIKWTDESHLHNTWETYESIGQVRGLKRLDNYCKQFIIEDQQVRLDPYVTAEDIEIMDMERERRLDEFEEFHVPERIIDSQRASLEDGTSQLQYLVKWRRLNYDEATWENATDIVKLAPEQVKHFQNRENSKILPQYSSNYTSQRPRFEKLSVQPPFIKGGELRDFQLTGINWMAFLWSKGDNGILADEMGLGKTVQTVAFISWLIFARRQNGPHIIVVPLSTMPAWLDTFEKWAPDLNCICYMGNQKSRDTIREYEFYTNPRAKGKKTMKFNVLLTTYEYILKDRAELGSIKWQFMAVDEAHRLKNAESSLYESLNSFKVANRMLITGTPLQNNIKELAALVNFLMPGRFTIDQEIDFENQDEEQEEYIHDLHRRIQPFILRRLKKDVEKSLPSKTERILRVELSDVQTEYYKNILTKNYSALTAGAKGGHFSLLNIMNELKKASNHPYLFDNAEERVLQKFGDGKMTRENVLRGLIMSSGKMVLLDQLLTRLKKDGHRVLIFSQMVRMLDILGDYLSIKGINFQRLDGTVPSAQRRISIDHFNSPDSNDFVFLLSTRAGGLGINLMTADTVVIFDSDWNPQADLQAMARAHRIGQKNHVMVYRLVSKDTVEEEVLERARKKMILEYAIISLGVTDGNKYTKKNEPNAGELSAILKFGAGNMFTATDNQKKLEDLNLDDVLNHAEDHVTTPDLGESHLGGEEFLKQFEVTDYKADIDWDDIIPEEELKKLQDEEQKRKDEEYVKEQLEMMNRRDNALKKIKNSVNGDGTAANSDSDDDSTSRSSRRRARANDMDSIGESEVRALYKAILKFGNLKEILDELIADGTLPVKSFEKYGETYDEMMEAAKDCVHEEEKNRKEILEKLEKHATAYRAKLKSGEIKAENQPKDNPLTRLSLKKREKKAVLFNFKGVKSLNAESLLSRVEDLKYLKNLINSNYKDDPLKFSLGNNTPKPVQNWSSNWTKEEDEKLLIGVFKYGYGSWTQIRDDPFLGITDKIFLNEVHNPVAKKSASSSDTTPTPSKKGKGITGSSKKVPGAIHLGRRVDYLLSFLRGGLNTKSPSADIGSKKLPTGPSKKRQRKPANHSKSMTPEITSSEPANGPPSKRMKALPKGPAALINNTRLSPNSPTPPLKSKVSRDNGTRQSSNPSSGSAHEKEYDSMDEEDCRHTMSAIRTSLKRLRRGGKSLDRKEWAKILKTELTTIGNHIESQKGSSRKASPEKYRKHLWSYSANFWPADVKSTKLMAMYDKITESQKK
# Sialic acid-binding Ig-like lectin 9 (Homo sapiens), sequence (Q9Y336 whole entry): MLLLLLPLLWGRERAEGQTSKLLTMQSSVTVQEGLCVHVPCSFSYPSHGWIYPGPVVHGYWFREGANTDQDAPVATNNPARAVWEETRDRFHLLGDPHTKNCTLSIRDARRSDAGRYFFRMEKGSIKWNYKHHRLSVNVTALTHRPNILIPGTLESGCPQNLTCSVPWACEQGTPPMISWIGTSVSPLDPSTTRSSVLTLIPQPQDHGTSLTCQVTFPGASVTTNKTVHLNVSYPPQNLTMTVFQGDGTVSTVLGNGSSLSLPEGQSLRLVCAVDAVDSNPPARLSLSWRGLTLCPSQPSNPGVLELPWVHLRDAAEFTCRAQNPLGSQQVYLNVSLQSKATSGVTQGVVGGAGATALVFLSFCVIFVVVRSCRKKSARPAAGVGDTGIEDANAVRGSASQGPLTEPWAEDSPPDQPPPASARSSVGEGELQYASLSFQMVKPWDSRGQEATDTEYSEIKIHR
# Protein translocase subunit SecA (Escherichia coli (strain K12)), sequence (P10408 whole entry): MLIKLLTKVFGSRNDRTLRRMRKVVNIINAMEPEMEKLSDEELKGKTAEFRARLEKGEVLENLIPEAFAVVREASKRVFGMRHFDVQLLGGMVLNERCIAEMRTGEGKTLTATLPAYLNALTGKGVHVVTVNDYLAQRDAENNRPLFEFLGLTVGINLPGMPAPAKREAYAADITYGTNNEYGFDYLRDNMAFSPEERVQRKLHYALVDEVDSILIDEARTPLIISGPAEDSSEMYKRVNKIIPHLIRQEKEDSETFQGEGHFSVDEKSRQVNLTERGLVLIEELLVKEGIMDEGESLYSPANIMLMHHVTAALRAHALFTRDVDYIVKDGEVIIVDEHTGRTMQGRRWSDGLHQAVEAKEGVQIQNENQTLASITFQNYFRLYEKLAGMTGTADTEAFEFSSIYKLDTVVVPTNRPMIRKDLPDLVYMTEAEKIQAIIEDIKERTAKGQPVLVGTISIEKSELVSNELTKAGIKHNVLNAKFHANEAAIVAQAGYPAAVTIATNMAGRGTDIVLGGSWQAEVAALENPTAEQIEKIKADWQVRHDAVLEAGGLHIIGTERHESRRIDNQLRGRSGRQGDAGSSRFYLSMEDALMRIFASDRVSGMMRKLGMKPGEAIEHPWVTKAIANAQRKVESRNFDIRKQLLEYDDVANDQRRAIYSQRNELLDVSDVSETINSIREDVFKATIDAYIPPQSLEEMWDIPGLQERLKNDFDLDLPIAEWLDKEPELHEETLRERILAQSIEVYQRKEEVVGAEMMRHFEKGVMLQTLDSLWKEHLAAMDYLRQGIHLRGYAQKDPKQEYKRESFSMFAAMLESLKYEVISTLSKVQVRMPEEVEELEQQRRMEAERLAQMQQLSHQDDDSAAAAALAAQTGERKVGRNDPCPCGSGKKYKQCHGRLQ
SMILES,Percent Effect [1] [%],Percent Effect [2] [%],Percent Effect [3] [%],Percent Effect [4] [%],Percent Effect (Trypanosoma cruzi) [%],Percent Effect [5] [%],Percent Effect [6] [%],Percent Effect (Homo sapiens) [%],Percent Effect [7] [%],Percent Effect [8] [%],Percent Effect [9] [%]
O=c1ccc(-c2cccs2)nn1CN1CCN(Cc2ccccc2)CC1,-4.73,-1.33,2.74,1.22,5.3,-10.4,11.7,20.2,3.17,10.3,-12.8
CNc1oc(-c2cc(S(=O)(=O)N3CCCCCC3)c(C)o2)nc1C#N,-5.54,-9.33,2.78,2.42,5.5,-3.35,11.3,8.06,1.06,10.3,-7.07
Cn1cc(CNc2ncnc3c2CCN(Cc2ccsc2)CC3)cn1,-6.16,13.3,-5.59,29.3,4.97,7.29,17.1,-4.35,4.92,16.1,-0.968
COCC1CC2(CCN(C(=O)c3cc(C)oc3C)CC2)CN1C(C)C (stereo unspecified),-2.57,0,-9.18,-4.84,2.15,-1.25,9.21,1.95,8.91,15.8,-7
Cc1cccc(Cn2c3c(ccc2=O)CCN(Cc2ccoc2)CC3)n1,-0.765,8.22,-3.21,11.9,7.54,-14,10.5,6.67,4.17,6.17,-3.8
C[S+]([O-])c1nncn1CC(=O)c1cccc(Cl)c1 (stereo unspecified),-7.89,16.2,-4.48,23.3,6.16,3.72,10.4,-1.98,5.38,8.64,-6.7
Cc1ccccc1CN1CCN(CC(=O)Nc2cccnc2)CC1,-3.14,15.6,-360,-1.61,6.95,3.58,11.1,12.5,4.76,18.8,-2.58
CCc1cc(N[C@H]2CC[C@H](O)CC2)n2nc(C)c(C)c2n1,-3.74,1.39,0.211,-3.49,-2.82,-0.442,5.09,-20.9,-9.47,10.3,-3.52
Cc1cnn(CCC(=O)N2CCCN(c3ncccc3C#N)CC2)c1,-7.15,19,-1.68,6.67,-1.74,-0.215,9.61,-1.81,4.17,20.2,-30.4
CCOCCCC(=O)NCCC(=O)N1CCN(c2ccccn2)CC1,-3.47,7.89,4.17,5.65,-3.99,-4.73,13.3,2.43,5.32,13,-4.16
CCC(C)(C)NC(=O)CN(C)C(c1cccc(F)c1)c1ccccn1 (stereo unspecified),0.66,2.6,9.59,15.1,-3.56,3.56,0.845,36.6,5.83,7.32,-2.33
